# In all, about 16,000 compounds went through this assay and about 4,000 (25%) were called active. Inconclusive results (about 26%) are left out. Only a sample is shown. Values without a mark were called inactive. Calls follow the shape of the dose curve; as a rule, active = well fitted curve in the direction sought with a large enough effect; inconclusive = small, poorly fitted or top-dose-only effect, or effect the other way; inactive = no such curve, though single readings can be large or run the other way.
# Biological target: Cytochrome P450 2C9 (Homo sapiens) (UniProt P11712)
# Test: Cytochrome panel assay with activity outcomes
# Conditions: recombinant CYP, pro-luciferin dealkylation, luminescence, p450-cyp2c9; series mostly up to 57.1 µM; activity, negative = inhibition: at the top concentration
# % is scaled to controls: 0 for no effect and ±100 for the full control effect.
# Sequence of Cytochrome P450 2C9 (Homo sapiens) (P11712 whole entry, looked up): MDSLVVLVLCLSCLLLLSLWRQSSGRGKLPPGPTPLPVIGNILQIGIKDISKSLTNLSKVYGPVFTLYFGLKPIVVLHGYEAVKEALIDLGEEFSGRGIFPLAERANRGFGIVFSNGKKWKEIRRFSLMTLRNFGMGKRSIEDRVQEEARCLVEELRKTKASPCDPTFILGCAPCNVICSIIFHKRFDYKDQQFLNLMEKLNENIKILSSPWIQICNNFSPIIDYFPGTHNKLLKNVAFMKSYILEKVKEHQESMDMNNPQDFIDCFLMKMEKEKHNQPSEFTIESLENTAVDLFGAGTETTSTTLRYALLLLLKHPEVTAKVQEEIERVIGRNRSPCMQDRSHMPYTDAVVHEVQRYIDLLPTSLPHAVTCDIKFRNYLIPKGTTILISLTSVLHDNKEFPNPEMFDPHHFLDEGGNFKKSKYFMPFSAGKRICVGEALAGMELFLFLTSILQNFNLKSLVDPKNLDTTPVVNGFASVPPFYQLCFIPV
Compound,"activity, negative = inhibition",AC50
Cc1c(C(=O)NN2CCOCC2)nn(-c2ccc(Cl)cc2Cl)c1-c1ccc(I)cc1,,6.31 µM (active)
COc1cccc(-c2cc3nc(-c4ccccc4)cc(N4CCC5(CC4)OCCO5)n3n2)c1,,2.82 µM (active)
c1cc(-c2sc(-c3ccncc3)c(-c3ccncc3)c2-c2ccncc2)ccn1,,2 µM (active)
CCS(=O)(=O)N1CCC(C(=O)NCc2ccc(F)cc2Cl)CC1,21.2%,
CN1CCCC2(CCN(C(=O)c3cc(C(F)(F)F)cc(C(F)(F)F)c3)CC2)C1,6.14%,
CCOC(=O)c1[nH]c(C)c(C(=O)OCC(=O)N2c3ccccc3CC2C)c1C (stereo not drawn),,25.1 µM (active)
CN(C)CCn1c(CO)nc2c1c(=O)n(C)c(=O)n2C,0.0092% [at 11.4 µM],
O=C(CCc1nc2ccccc2c(=O)[nH]1)OCC(=O)N1CCN(S(=O)(=O)c2ccccc2)CC1,8.87%,
O=C(Nc1ccccc1-c1nc2ccccc2[nH]1)c1ccc(S(=O)(=O)N2CCCCC2)cc1,,2 µM (active)
CC1CCCN(CCCNC(=O)C2CC(=O)N(c3ccc(F)c(Cl)c3)C2)C1 (stereo not drawn),17.6%,
O=C(c1csnn1)N1CCC2(CCCN(Cc3ccccc3)C2)CC1,-6.31%,
CC1(C)C(=O)C(c2ccccc2)=C2CN3C(=O)N(CCc4ccccc4)C(=O)C3(Cc3ccc(C(F)(F)F)cc3)C=C21 (stereo not drawn),-3.37%,
COC(=O)CN(c1ccc(OC)cc1)S(=O)(=O)c1c(C)noc1C,,11.2 µM (active)
O=c1c2ccccc2nc2n1CC/C2=C\c1ccccc1[N+](=O)[O-],,5.01 µM (active)
CCOc1ccccc1NC(=O)C(=O)NCC1CCCN1CC (stereo not drawn),-1.86%,
O=C(Nc1ccccc1)OC[C@H](CN1CCCCC1)OC(=O)Nc1ccccc1,-19.8% [at 25.6 µM],
Cc1nn(CC(=O)NCc2ccccc2)c(C)c1[N+](=O)[O-],1.3%,
COc1cc(C(=O)Nc2cc(C(F)(F)F)ccc2Cl)cc(OC)c1OC,,8.91 µM (active)
Oc1cccc2ccc(SSc3ccc4cccc(O)c4n3)nc12,,1.58 µM (active)
Cc1cc(C=O)c(C)n1-c1ccc(NC2CCCC2)c([N+](=O)[O-])c1,-36.3%,
CCN(CC)c1ccc(N2C(=O)/C(=C/c3cccnc3)SC2=S)cc1,-19.1%,
CCOC(=O)c1ccc(-c2ccc(CO)o2)cc1,,15.8 µM (active)
COc1ccccc1CNc1ncnc2ccc(-c3ccc(C(=O)N(C)C)cc3)cc12,0.573% [at 2.29 µM],
N#CCCn1c(=O)c(-c2ccccc2)nc2cnc(Nc3ccccc3)nc21,16.4%,
C[C@H](N=C(NC#N)Nc1ccncc1)C(C)(C)C,-23.6%,
O=C(N/N=C/c1cccnc1)c1ccc([N+](=O)[O-])cc1,8.44%,
COc1ccc(NS(=O)(=O)c2ccc(I)cc2)cc1N1CCN(C)CC1,-14%,
COc1cccc(Nc2ncc3nc(-c4cccs4)c(=O)n(CCC#N)c3n2)c1,-7.12%,
